# Target: Torsin-1A-interacting protein 1 (Homo sapiens) (UniProt Q5JTV8)
# Assay: LAP1 binders from COS7 cell lysate, primary screen, small-molecule microarray, 635/667 nm fluorescence (AID 1116)
# Details: COS7-hLAP1 lysate binding, 635 nm fluorescence, higher = more signal
# Sequence of Torsin-1A-interacting protein 1 (Homo sapiens) (Q5JTV8 whole entry, looked up): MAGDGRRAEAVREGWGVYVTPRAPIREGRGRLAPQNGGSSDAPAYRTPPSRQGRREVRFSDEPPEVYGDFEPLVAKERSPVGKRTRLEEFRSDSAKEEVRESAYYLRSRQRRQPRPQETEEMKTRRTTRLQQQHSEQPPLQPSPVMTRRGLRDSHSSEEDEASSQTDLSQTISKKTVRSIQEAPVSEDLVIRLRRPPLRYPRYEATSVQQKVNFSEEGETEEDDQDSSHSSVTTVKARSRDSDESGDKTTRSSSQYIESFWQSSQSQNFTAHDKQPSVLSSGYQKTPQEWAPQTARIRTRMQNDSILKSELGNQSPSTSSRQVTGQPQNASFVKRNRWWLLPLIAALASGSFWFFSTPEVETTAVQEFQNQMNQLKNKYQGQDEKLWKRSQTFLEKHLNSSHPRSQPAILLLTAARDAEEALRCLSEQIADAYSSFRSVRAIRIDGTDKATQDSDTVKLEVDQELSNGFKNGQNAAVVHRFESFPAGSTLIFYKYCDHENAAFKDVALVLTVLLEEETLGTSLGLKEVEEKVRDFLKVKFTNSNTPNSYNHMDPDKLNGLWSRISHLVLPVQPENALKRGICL
row,Compound,composite z-score
1,Cc1ccc(S[C@]2(C(=O)NC(C)C)CC(=O)N(C3Cc4ccccc4C3)[C@@H]2c2ccc(CO)cc2)cc1,1.52
2,[N-]=[N+]=NCc1ccccc1C[C@]1(C(N)=O)N=C(c2ccc(OCCCO)cc2)O[C@H]1c1ccccc1CN=[N+]=[N-],1.32
3,C[N+](C)(C)CCCC[C@@H]1NC(=O)[C@H]2C[C@@H](C(=O)NCc3ccc(F)cc3)[C@@H](c3cccc(OCCO)c3)N2C1=O,1.42
4,C=CCC(OC(C)=O)[C@@H]1[C@@H](N(Cc2ccc(-c3ccccc3)cc2)C(=O)c2ccc(-c3ccccc3)cc2)c2cc(OCCCO)ccc2N1C(=O)Cc1ccc(OC)cc1 (stereo partly drawn),-0.209
5,CO[C@@H]1COC(=O)CC=C[C@@H](C)[C@H](OC)COC(=O)CC=C[C@H]1C,-0.176
6,O=C(NCc1ccccc1)[C@@]1(CCS(=O)(=O)c2ccccc2)COC(c2ccc(OCCCO)cc2)=N1,1.95
7,C=C(CCCC)/C(=C/C[C@@H](OC(=O)c1ccncc1)c1cccc(OCCO)c1)c1cc(C(=O)OC)ccc1OC,0.344
8,CC(C)[Si]1(C(C)C)OCc2cc(C3CC3)nc(-c3ccccc3)c21,-0.694
9,C=CCOC(=O)[C@@H]1[C@H]2C(=O)O[C@H](c3ccccc3)[C@H](c3ccccc3)N2[C@H](c2ccc(OCCOC(=O)[C@H]3C[C@H]4C(=O)N[C@@H](CCCCNC(C)=O)C(=O)N4[C@H]3c3ccc(O)cc3)cc2)[C@@]12C(=O)Nc1ccc(I)cc12,0.818
10,CC(C)N1CC=CC23O[C@@H]4/C=C\CCCOC(=O)C4[C@H]2C(=O)N(CCCCCO)[C@@H]3C1=O (stereo partly drawn),-1.04
11,O=C1O[C@@H](c2ccccc2)[C@@H](c2ccccc2)N2[C@@H](c3ccc(OCCO)cc3)[C@]3(C(=O)Nc4ccc(C#CCCO)cc43)[C@@H](C(=O)N3CCN(c4ncccn4)CC3)[C@H]12,0.842
12,COC(=O)[C@@]1(Cc2ccc(OC)cc2)[C@H]2c3cc(C(=O)N(C)C)n(CCc4ccc(OC)c(Br)c4)c3C[C@H]2CN1C(=O)c1ccccc1,1.73
13,CSCC[C@@H]1NC(=O)CC=C[C@@H](C)COC(=O)[C@H](CCSC)NC(=O)CC=C[C@@H](C)COC1=O,-0.242
14,CO[C@@H]1COC(=O)CC=C[C@H](C)COC(=O)[C@H](Cc2ccccc2)NC(=O)CC=C[C@H]1C,-0.0955
15,CC(C)(C)OC(=O)CC[C@]1(C(=O)NCCN2CCOCC2)N=C(c2ccc(OCCCO)cc2)O[C@H]1c1ccccc1CN=[N+]=[N-],2.12
16,CO[C@H]1O[C@H](CO)[C@@H](OC(=O)Nc2ccc3c(c2)OCO3)[C@H](OC(=O)Nc2ccccc2)[C@@H]1OC(=O)Nc1ccccc1,0.949
17,CCc1cccc(NC(=O)O[C@H]2[C@H](OC(=O)Nc3ccccc3)[C@@H](OC(=O)Nc3ccccc3)[C@@H](OC)O[C@@H]2CO)c1,2.41
18,CC(C)(C)OC(=O)CC[C@@]1(C(=O)NCc2ccccc2)N=C(c2ccc(OCCCO)cc2)O[C@@H]1c1ccccc1,2.67
19,C=CCNC(=O)[C@H]1[C@@H]2C(=O)O[C@@H](c3ccccc3)[C@@H](c3ccccc3)N2[C@@H](c2ccccc2OCCO)[C@]12C(=O)N(C(=O)OCCOC)c1ccc(C#CCNC(N)=O)cc12,1.23
20,CC(=O)NCCCC[C@@H]1NC(=O)[C@@H]2C[C@H](C(=O)NCCCCCCN(C)C)[C@H](c3ccc(O)cc3)N2C1=O,1.84
21,CCCC=C(CCC)[C@@H](NC(=O)c1ccccc1)c1ccccc1,-0.439
22,C=CCC(OC(C)=O)[C@@H]1[C@@H](N(Cc2ccc(-c3cccc(C(F)(F)F)c3)o2)C(=O)Cc2ccc(F)cc2)c2cc(OCCCO)ccc2N1C(=O)c1ccc(-c2ccccc2)cc1 (stereo partly drawn),0.14
23,CO[C@H]1COC(=O)[C@@H](C)NC(=O)CC=C[C@@H](C)[C@H](OC)COC(=O)CC=C[C@@H]1C,-0.0099
24,COc1ccc([Si](C)(C)[C@H]2[C@H](CCO)O[C@@]3(C(=O)N(Cc4ccccc4)c4ccc(N5C(=O)c6cccc7cccc5c67)cc43)[C@@H]2C)cc1,0.461
25,O=C/C=C/c1ccc(/C=C/c2ccccc2)cc1,0.2
26,O=C(CS)NCCCCCNC(=O)[C@H]1C[C@H]2C(=O)N3CCC[C@H]3C(=O)N2[C@H]1c1ccc(O)cc1,2.97
27,CO[C@H]1COC(=O)[C@H](C)NC(=O)CC=C[C@@H](C)[C@H](NS(=O)(=O)c2ccc(C)cc2)COC(=O)CC=C[C@@H]1C,0.368
28,O=C1C[C@@](C(=O)NC2CC2)(c2ccc([N+](=O)[O-])cc2)[C@@H](c2ccc(CO)cc2I)N1CC12CC3CC(CC(C3)C1)C2,0.626

# From PubChem BioAssay
